Assay outcomes from PubChem.
HP1b chromo inh: blocks HP1-beta chromodomain binding to methylated histone tails. P83916. AlphaScreen HP1-beta / biotin-H3K9me3 peptide binding. Potency, µM (series often up to 114 µM), for the others: top-dose activity change, negative = inhibition, most hits filed as inhibitors. hit rate 0.56% among 390,000; note: potency is the fitted concentration of half-maximal effect; nearly all actives have a fitted effect of over 70% in size
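AlphaScreen: HP1-beta (50 nM) preformed 30 min with biotin-H3(1-18)K9me3 peptide (50 nM) in PBS pH 7.4, 0.01% Tween-20. Compound added for 30 min at RT, then streptavidin donor/nickel chelate acceptor beads (10 ug/mL) for 30 min.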
BAZ2B block: BAZ2B (human) inhibition | Q9UIF8 | hit rate 4.4% among 360,000 | AID 504333 | AlphaScreen BAZ2B-H3K14Ac peptide displacement | Potency, µM (series often up to 114 µM), without a hit: at the highest dose activity change, negative = inhibition, actives largely listed as inhibitors; note: potency is the fitted concentration of half-maximal effect; % is set by controls: 0 for no effect and ±100 for the full control effect; nearly all actives have a fitted effect of over 60% in size
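AlphaScreen displacement: compounds (up to 110uM) incubated 30 min at room temperature with a preformed 50 nM BAZ2B/50 nM biotinylated H3K14Ac peptide complex in PBS pH 7.4 with Tween-20. Donor and acceptor beads at 10 ug/mL final added, 20 min light-protected before reading.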
JMJD2A Tudor inh: blocks the human JMJD2A Tudor domain. hit rate 4.4% among 390,000. AlphaScreen JMJD2A-Tudor / H3K4me3 peptide binding. O75164. AID 504339. Potency, µM (series often up to 114 µM), for inactives: top-dose activity change, negative = inhibition, usual class: inhibitors; note: potency is the fitted concentration of half-maximal effect; % is set by controls: 0 for no effect and ±100 for the full control effect; nearly all actives have a fitted effect of over 50% in size
PI5P4K alpha inh: blocks human PI5P4K alpha kinase activity; P48426; PI5P4Kalpha enzyme, ADP-Glo luminescence, 60 min; stronger effect = lower value; max response, %; hit rate 1.2% among 330,000; active = max response of -50% or lower; inconclusive = between -30% and -50%; inactive = -30% or higher; note: value at the top dose of about 77 µM; % is set by controls: 0 for no effect and ±100 for the full control effect
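ADP-Glo luminescence end-point read after a 60 min room-temperature kinase reaction of PI5P4Kalpha plus substrate, initiated with ATP at 5 microM final. Buffer: 0.038 M HEPES pH 7.4, EGTA, 0.1% CHAPS, 5% DMSO.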
L3MBTL1 inh: L3MBTL1 (human) inhibition; Q9Y468; AlphaScreen L3MBTL1–H3K9me1 peptide binding; Potency, µM (top dose mostly 57.1 µM), inactives show at the highest dose activity, negative = inhibition, hits mostly inhibitors; hit rate 0.66% among 230,000; AID 485360; note: potency is the fitted concentration of half-maximal effect; % is set by controls: 0 for no effect and ±100 for the full control effect; nearly all actives have a fitted effect of over 60% in size
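L3MBTL1 50 nM + b-AHA-H3(1-15)K9me1 75 nM, 30 min RT; compound added, 30 min RT; streptavidin donor/Ni-chelate acceptor beads 10 ug/mL each final, 30 min RT dark; AlphaScreen read.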
G9a inh: blocks human histone lysine methyltransferase G9a; hit rate 8.8% among 350,000; Potency, µM (highest dose often 102 µM), without a hit: at the top dose activity, negative = inhibition, most hits filed as inhibitors; Q96KQ7; G9a H3K9 monomethylation, AlphaScreen, 2 h; note: potency is the fitted concentration of half-maximal effect; % is set by controls: 0 for no effect and ±100 for the full control effect; nearly all actives have a fitted effect of over 75% in size
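Compounds were preincubated with 20 nM G9a for 15 min, after which biotinylated H3K9 peptide (500 nM) and SAM (20 uM) started a 2 h room-temperature reaction. Monomethylated product was quantified by antibody-based AlphaScreen chemiluminescence.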
Starred values were filed as active, the others as inactive; ? = inconclusive; nt = not tested or not shown; [ ] = remark or other dose. Compounds with a hit are over-represented: about 11% of the library has one in this group of screens. Unless noted, calls come from the whole dose curve; as a rule, active = well fitted inhibition curve with a large enough effect; inconclusive = small, poorly fitted or top-dose-only effect; inactive = no such curve, though single readings can be large or run the other way.

SMILES	HP1b chromo inh	BAZ2B block	JMJD2A Tudor inh	PI5P4K alpha inh	L3MBTL1 inh	G9a inh
Cc1ccc(Nc2nnc(SCc3cc(=O)n4ccsc4n3)s2)c(C)c1	6%	-4%	-27%	nt	-9%	35µM*
COc1ccccc1/C=C/C=N/n1c(-c2n[nH]c3c2CCC3)n[nH]c1=S	?	-26%	35µM*	?	-20%	1.4µM*
O=C(CCCN1C(=O)C(c2ccccc2)Oc2cccnc21)Nc1ccccc1C(F)(F)F (centres undefined)	46%	-16%	3%	nt	nt	4%[59 µM]
Cc1ccc(Cn2ccnc2SCC(=O)Nc2nc3ccccc3s2)cc1	-19%[57 µM]	?	?	nt	nt	?
CCc1ccccc1N(C)C(=O)C1CCCN(c2ncnc3c2nc2n3CCCCC2)C1 (centres undefined)	20%	-12%	-17%	nt	nt	-13%[59 µM]
N#C/C(=C\c1cccs1)C(=O)c1ccccc1Cl	30%	?	-15%	-4	-5%	40µM*
Cn1c(=O)cc(N2CCN(C(=O)c3ccco3)CC2)[nH]c1=O	35%	4%	-1%	-5	13%	nt
O=C(NC(=S)Nc1cccc(NC(=O)c2ccccc2)c1)c1cccc([N+](=O)[O-])c1	-5%	-29%	-18%	-1	-5%	-7%[59 µM]
Cc1cc(Br)ccc1OCCCCN1CCC(C)CC1	?	?	2.5µM*	-7	2%	11µM*
CC1CCCN(S(=O)(=O)c2ccc3c(c2)CCN3C(=O)CCC(=O)O)C1 (centres undefined)	44%	6%[57.1 µM]	6%	nt	nt	1%[59 µM]
O=C(CN1CCCC1)N1CCCC(c2ccc(F)cc2)c2ccc(F)cc21 (centres undefined)	?	-37%	0.89µM*	1	1%	28µM*
Cc1ccc(S(=O)(=O)N2CCOCC2)cc1NC(=O)c1cc([N+](=O)[O-])ccc1N1CCOCC1	-6%	-6%	-25%	3	-4%	56µM*
C=CCn1c(-c2ccc(S(=O)(=O)N3CCOCC3)cc2)csc1=Nc1ccccc1	-11%	6.3µM*	?	1	-27%	7%[0.501 µM]
CCCCC1=CC2=CC(=O)C(C)(OC(=O)CC)C(=O)C2=CN1c1ccc(OC)cc1 (centres undefined)	-12%	-37%	?	-2	nt	-31%[59 µM]
CN(C)c1ccc(CN(Cc2ccco2)C(=O)c2ccc(C(C)(C)C)cc2)cc1	?	11µM*	13µM*	nt	nt	11µM*
COc1ccc(NC(=S)N(CCCN2CCC(C)CC2)Cc2cccs2)cc1Cl	-9%	-34%	-25%	0	nt	?
CCc1ccc(Nc2nnc(SCC(=O)Nc3sccc3C(N)=O)s2)cc1	0%	?	-33%	-26	-8%	11µM*
CC1CN(C(=S)NC(=O)c2ccc([N+](=O)[O-])cc2)CC(C)O1 (centres undefined)	24%	-34%[57.1 µM]	-35%	1	0%	40µM*
COc1ccc(-n2c(-c3ccc(C)cc3)n[nH]c2=S)cc1	-1%	-7%	20µM*	-10	-1%	4µM*
COc1ccc(C2=NN(C(C#N)c3ccc(OC)c(OC)c3)C(c3ccccc3)C2)cc1 (centres undefined)	101%	58%	7%	0	nt	?
O=C(CCCSc1ccc(Cl)cc1)Nc1cc(S(=O)(=O)N2CCOCC2)ccc1O	?	?	56µM*	-29	-5%	?
Cc1ccc(OCC(O)C(C)NC(C)C)c2c1CCC2 (centres undefined)	nt	nt	nt	nt	nt	35%[12.7 µM]
COc1ccc(C2=NN(c3nc(-c4ccccc4)c(CC(=O)O)s3)C(c3ccco3)C2)cc1 (centres undefined)	-14%	50µM*	79µM*	?	32µM*	14µM*
CCN1CCN(c2ccc(S(=O)(=O)N3CCCCC3)cc2NC(=O)C(C)Oc2ccc(F)cc2)CC1 (centres undefined)	-14%	?	?	0	-9%	?
CCCCCC(=O)Nc1cccc2ccccc12	23%	-8%	-14%	-1	nt	-2%[59 µM]
SMILES	HP1b chromo inh	BAZ2B block	JMJD2A Tudor inh	PI5P4K alpha inh	L3MBTL1 inh	G9a inh
COc1cc(C(C)=O)ccc1OCC(O)CNCC(O)c1ccccc1 (centres undefined)	?	56µM*	28µM*	-8	nt	24%
CN(C)c1ccc(S(=O)(=O)N2CCCCC2)cc1NC(=O)C1=COCCO1	18%	-10%	-24%	1	nt	13%
O=[N+]([O-])c1ccc(N/N=C/c2c[nH]c3ccccc23)cc1	?	?	?	3	-13%	28%[0.501 µM]
Oc1ccc(Br)cc1/C=N/n1c(C2CCCCC2)n[nH]c1=S	-18%	?	?	-13	nt	50µM*
COc1cc(/C=C2/NC(=O)N(Cc3ccccc3F)C2=O)cc(OC)c1O	33%	1%	-20%	1	nt	35µM*
CN1CCN(S(=O)(=O)c2cccc(C#N)c2)C(c2ccccc2)C1 (centres undefined)	26%	-2%	-3%	2	15%	56µM*
Cc1ccccc1OCCNC(=S)Nc1ccccc1	43%	-4%	1%	7	-4%	61%
Cc1ccc(-n2cc(CNCCCn3cccn3)c(-c3cccc(C)c3)n2)cc1	-2%	-21%	-18%	14	-3%	-14%
O=C(Cn1cc(SCc2ccc(Cl)cc2)c2ccccc21)N1CCCC1	42%	6%	-16%	nt	nt	-7%[59 µM]
COc1ccc2cc(C#N)c(SCC(=O)N3CCCC3)nc2c1	41%	-1%	-3%	2	-2%	25%[59 µM]
CC1CC=CC2C1C(=O)N(Cc1ccccc1)C2c1ccc(/C=C/c2ccccc2)cc1F (centres undefined)	33%	nt	-10%	nt	nt	nt
O=C(NCCc1ccc(Cl)cc1)c1ccc(CS(=O)Cc2ccc(Cl)cc2)o1 (centres undefined)	40%	-38%	-17%	11	nt	-14%
COc1ccc(NC(=S)NC(=O)c2csnn2)cc1	25%	-27%	-9%	-10	-7%	32µM*
Cc1ccc(C(C(=O)NC(C)(C)C)N(Cc2ccco2)C(=O)Cn2nnc(-c3cccs3)n2)cc1 (centres undefined)	37%	9%	-12%[57.1 µM]	18	-4%	5%[59 µM]
O=[N+]([O-])c1cc(Cl)ccc1Nc1nc(Nc2ccc(Cl)cc2[N+](=O)[O-])nc(N2CCOCC2)n1	-9%[57 µM]	nt	-29%[57.1 µM]	nt	nt	nt
CCC1Nc2ncnc(N3CCOCC3)c2N(Cc2ccc(OC)cc2)C1=O (centres undefined)	29%	nt	56µM*	-6	7%	nt
CCc1ccc(OCC(=O)N(Cc2ccc(C)o2)C2CCS(=O)(=O)C2)cc1 (centres undefined)	12%	-29%	56µM*	nt	nt	-22%[59 µM]
Cc1[nH]c2ccccc2c1/C=N/NC(=O)c1ccccc1	36%	-5%	-13%	-22	nt	15%
COc1ccccc1CNS(=O)(=O)c1ccc2[nH]c3c(c2c1)CCCCC3	-15%	18%[57.1 µM]	?	nt	nt	-7%[59 µM]
